# Experimental data as given in PubChem BioAssay (NCATS).
# Records with an inconclusive call do not appear. Values without a mark were called inactive. Active and inactive are the calls of the source. Calls follow the shape of the dose curve; as a rule, active = well fitted inhibition curve with a large enough effect; inconclusive = small, poorly fitted or top-dose-only effect; inactive = flat fitted curve, though single readings scatter.
# System: HaCat
# Experiment: Cytotoxic Profiling of Annotated Libraries Using Quantitative High-Throughput Screening (AID 1296008); also: nearly all actives have a fitted effect of over 60% in size
# Settings: Five cell lines viability, CellTiter-Glo ATP luminescence, 48-72 h; max response: hits give low values
# Summary of the method: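 Compounds were pin-transferred onto cells and incubated 48 or 72 hr at 37 degree Celsius, 95% humidity. CellTiter-Glo was added, plates sat 10 min at room temperature, then ATP-coupled luminescence was imaged as the viability read-out.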
# % is scaled to controls: 0 for no effect and ±100 for the full control effect.
Structure (SMILES),max response,outcome
O=C(/C=C/c1ccc(O)c(O)c1)O[C@@H]1[C@@H](O)[C@H](OC2CCCCC2O)O[C@H](CO)[C@H]1O (some centres undefined),2.85%,–
COc1cc(C(CO)CO[C@@H]2O[C@H](CO)[C@@H](O)[C@H](O)[C@H]2O)ccc1O (some centres undefined),-35.5%,–
CC1(C)CC2C3=CCC4[C@@]5(C)CC[C@H](OC6OCC(O)C(OC7OC(CO)C(O)C(O)C7O)C6O)C(C)(C)C5CC[C@@]4(C)[C@]3(C)C[C@H](O)[C@@]2(CO)[C@H](OC(=O)c2ccccc2)C1 (some centres undefined),–,inactive
C=C[C@@]1(C)CCC2=C([C@H]1OC(C)=O)[C@H](OC(C)=O)CC1[C@](C)(C(=O)OC)CC[C@H](OC(C)=O)[C@]21C (some centres undefined),–,inactive
O=C(N[C@@H]1CC[C@@H](c2cccc(F)c2F)CN(CC(F)(F)F)C1=O)N1CCC(n2c(=O)[nH]c3ncccc32)CC1,–,inactive
O=c1[nH]ccc2nc(-c3ccc(CN4CCC(c5nc(-c6ccccn6)n[nH]5)CC4)cc3)c(-c3ccccc3)cc12,–,inactive
CC1=C2C[C@H]3OC(=O)[C@H](O)[C@@]4(O)[C@@H](C)[C@@H](O)[C@H](O)C([C@@]2(C)[C@H](O)[C@@H](O)C1)[C@@]34C (some centres undefined),–,inactive
C=CC(C)(O)CC/C=C(\C)C(=O)O[C@@H]1[C@@H](O)[C@H](OC(C)(C=C)CC/C=C(\C)C(=O)O[C@@H]2O[C@H](CO)[C@@H](O)[C@H](O)[C@H]2O)O[C@H](CO)[C@H]1OC(=O)/C(C)=C/CCC(C)(O)C=C (some centres undefined),–,inactive
CC(C)(O)C1OC1C1=CC(=O)C2(C)OC2C1O (centres undefined),–,inactive
